The source of these data is paper PMC4336329 (PLoS ONE, 2015).

About 2,200 (0.71%) of roughly 310,000 compounds showed an effect of 50% or more. Effects have a minus sign here. Many of the other results were omitted from the sample, so strong results are more common in it than they were.

For this experiment, the target named is human ether-à-go-go-related gene (hERG) potassium channel (human, UniProt Q12809). The experiment in a line: primary screen, population patch clamp on CHO cells stably expressing hERG; higher = less effect of the substance.
Chain of human ether-à-go-go-related gene (hERG) potassium channel (Q12809 whole entry, looked up): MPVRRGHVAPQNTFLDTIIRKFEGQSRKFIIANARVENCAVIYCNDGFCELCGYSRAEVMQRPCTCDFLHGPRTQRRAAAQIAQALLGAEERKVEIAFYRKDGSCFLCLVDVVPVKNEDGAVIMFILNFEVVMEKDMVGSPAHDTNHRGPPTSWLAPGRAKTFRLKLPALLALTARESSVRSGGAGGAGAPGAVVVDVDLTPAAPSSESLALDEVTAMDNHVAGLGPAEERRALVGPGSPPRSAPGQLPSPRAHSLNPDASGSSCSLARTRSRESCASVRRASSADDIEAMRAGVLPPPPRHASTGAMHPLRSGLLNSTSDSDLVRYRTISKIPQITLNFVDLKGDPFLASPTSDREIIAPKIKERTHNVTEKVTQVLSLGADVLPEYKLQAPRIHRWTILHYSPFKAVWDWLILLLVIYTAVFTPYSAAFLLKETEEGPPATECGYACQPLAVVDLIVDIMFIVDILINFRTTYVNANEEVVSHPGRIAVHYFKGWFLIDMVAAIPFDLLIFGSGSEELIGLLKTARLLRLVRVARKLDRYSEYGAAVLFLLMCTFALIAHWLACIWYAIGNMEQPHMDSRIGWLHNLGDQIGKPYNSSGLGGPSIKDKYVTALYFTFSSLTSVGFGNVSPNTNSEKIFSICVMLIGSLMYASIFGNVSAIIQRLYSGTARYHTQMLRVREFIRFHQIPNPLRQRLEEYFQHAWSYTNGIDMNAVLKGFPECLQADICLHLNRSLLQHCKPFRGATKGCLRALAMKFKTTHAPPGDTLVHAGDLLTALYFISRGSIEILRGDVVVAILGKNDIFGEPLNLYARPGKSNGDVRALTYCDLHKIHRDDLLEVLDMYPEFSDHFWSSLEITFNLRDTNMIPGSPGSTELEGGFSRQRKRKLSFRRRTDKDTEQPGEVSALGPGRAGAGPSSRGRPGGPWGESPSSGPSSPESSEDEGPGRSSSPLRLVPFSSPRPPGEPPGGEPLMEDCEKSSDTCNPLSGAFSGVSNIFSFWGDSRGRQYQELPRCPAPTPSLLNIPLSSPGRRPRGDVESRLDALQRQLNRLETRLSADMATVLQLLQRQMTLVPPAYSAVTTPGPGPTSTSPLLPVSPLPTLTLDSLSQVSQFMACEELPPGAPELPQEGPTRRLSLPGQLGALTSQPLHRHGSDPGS
Consider `CCN(C(=O)CSc1ncnc2c1cnn2-c1ccccc1)C1CCS(=O)(=O)C1` (stereo not shown), for which the “hERG current change (%, negative = inhibition) at 1uM” value was found to be 9.57%.

For the compound `CCOc1ccc(C(C)=O)cc1CN1C(=O)NC2(CCCCCCC2)C1=O`, the “hERG current change (%, negative = inhibition) at 1uM” value is given as -51.8%. As to `O=C(NCC(=O)N1CCN(C/C=C/c2ccccc2)CC1)c1ccc(OC(F)F)cc1`, the “hERG current change (%, negative = inhibition) at 1uM” value is given as -50.4%.

For `Cl.OC(COCC1COc2ccccc2O1)CN1CCN(c2ccc(F)cc2)CC1` (stereo not shown), the “hERG current change (%, negative = inhibition) at 1uM” value was -57.6%. In the case of `CCN(CC)C(=O)CC(c1ccc2c(c1)OCO2)c1c(O)cc(OC)cc1OC` (stereo not shown), the “hERG current change (%, negative = inhibition) at 1uM” value is recorded as 5.47%. Take `CCn1c2ccc(F)cc2c2nc3ccccc3nc21`: the “hERG current change (%, negative = inhibition) at 1uM” value was 10.2%. As for `Cc1ccc2cc(CN(CC3CCCO3)C(=S)Nc3ccccc3)c(=O)[nH]c2c1C` (stereo not shown), the “hERG current change (%, negative = inhibition) at 1uM” value was found to be 13.3%. In the case of `O=C(O)C(=O)O.O=[N+]([O-])c1ccc(S(=O)(=O)N2CCN(Cc3ccco3)CC2)cc1` it was 18.9%; in that of `Cc1cc(C(=O)CN2C(=O)c3ccccc3C2=O)c(C)n1Cc1cccs1`, 9.88%. `O=C(C1CCN(CCCc2ccccc2)CC1)N(CCc1ccccc1)Cc1ccccc1.O=C(O)C(=O)O`: the “hERG current change (%, negative = inhibition) at 1uM” value is -75%. For the compound `CCn1cc([N+](=O)[O-])c(C(=O)N2N=C(c3ccc(O)c(OC)c3)CC2c2ccccc2O)n1` (stereo not shown), the “hERG current change (%, negative = inhibition) at 1uM” value worked out at 18.1%.

For the compound `CCn1ccnc1CN1CCN(CC=C(C)C)C(CCO)C1` (stereo not shown), the “hERG current change (%, negative = inhibition) at 1uM” value is 9.77%. In the case of `CCN1CCN(CC(O)COC(c2ccccc2)c2ccccc2)CC1` (stereo not shown) it was 7.15%; in that of `O=C(c1ccc(C(F)(F)F)cc1)C1CCCN(C(=O)c2csnn2)C1` (stereo not shown), 9.85%; in that of `C/C(=N\NC(=O)c1ccc(Cl)cc1)c1ccccn1`, 8.17%. In the case of `Cc1ccc(C(=O)N/C(=C/c2ccc(-c3cccc([N+](=O)[O-])c3)o2)C(=O)NCCCN(C)C)cc1`, the “hERG current change (%, negative = inhibition) at 1uM” value is reported as -73.3%. Turning to `CCN(CC)Cc1ccccc1Sc1ccccc1.O=C(O)/C=C\C(=O)O`, the “hERG current change (%, negative = inhibition) at 1uM” value amounted to -6.63%. On to `NC(=O)c1cc(S(=O)(=O)N2CCN(c3ccc([N+](=O)[O-])cc3)CC2)cs1`, for which the “hERG current change (%, negative = inhibition) at 1uM” value was -59.3%. For the compound `CCOC(=O)C1CCN(c2c(N3CCCC(C(=O)OCC)C3)c(=O)c2=O)CC1` (stereo not shown), the “hERG current change (%, negative = inhibition) at 1uM” value is listed as 8.36%. On to `C/C(=N\Nc1nc2ccccc2[nH]1)c1ccccn1`, for which the “hERG current change (%, negative = inhibition) at 1uM” value is reported as -55.5%.

As to `c1ccc(CCCCN2C(Nc3ccccc3)=NC[C@@H]2Cc2ccccc2)cc1`, the “hERG current change (%, negative = inhibition) at 1uM” value was determined as -39.7%. As to `C=CCN(c1ccccc1)S(=O)(=O)c1cccc(C(=O)NCC(c2ccccc2OC)N2CCCC2)c1` (stereo not shown), the “hERG current change (%, negative = inhibition) at 1uM” value amounted to -12.9%. Take `COc1ccc(C2c3c(ccc4ccccc34)Oc3ncn4nc(Cc5ccc(OC)c(OC)c5)nc4c32)cc1` (stereo not shown): the “hERG current change (%, negative = inhibition) at 1uM” value worked out at 2.05%. As to `O=C(NNC(=O)c1cccs1)c1ccccc1`, the “hERG current change (%, negative = inhibition) at 1uM” value is given as 5.51%. In the case of `CC(C)OCP(=O)(c1ccccc1)c1ccccc1`, the “hERG current change (%, negative = inhibition) at 1uM” value was found to be 6.74%. As for `O=C(O)c1ccc(S(=O)(=O)N2CCC3(CC2)CC(=O)c2ccccc2O3)cc1`, the “hERG current change (%, negative = inhibition) at 1uM” value came to 10.5%. Consider `Cc1ccc(S(=O)(=O)c2cc3c(=O)n4ccccc4nc3n(Cc3ccco3)c2=N)cc1C`, for which the “hERG current change (%, negative = inhibition) at 1uM” value came to -6.2%. Consider `O=C1CCC(C(=O)N2CCC(CO)(Cc3ccc(Cl)cc3)CC2)=NN1`, for which the “hERG current change (%, negative = inhibition) at 1uM” value was determined as 2.9%.

In the case of `O=[N+]([O-])c1cc2c(cc1CN1CCN(c3ccc(F)cc3)CC1)OCO2`, the “hERG current change (%, negative = inhibition) at 1uM” value was 7.89%. Regarding `CSc1ncc(Sc2ccccc2)c(C(=O)O)n1`, the “hERG current change (%, negative = inhibition) at 1uM” value stood at 10.3%. Take `Cl.c1coc(CNc2nc(N3CCCCC3)nc3ccccc23)c1`: the “hERG current change (%, negative = inhibition) at 1uM” value is on record as -80.8%. In the case of `Cc1ccc(CNC(=O)[C@H](C)NC(=O)C2CCN(C(=O)[C@@H](N)CC(C)C)CC2)cc1` it was 6.77%; in that of `COc1ccc2nc(C)cc(Nc3ccc(N4CCOCC4)cc3)c2c1.Cl`, -25.1%. Consider `O=C(Nc1ccnn1C1CCN(C/C=C/c2ccccc2)CC1)c1ccccc1`, for which the “hERG current change (%, negative = inhibition) at 1uM” value was -64.4%. Consider `Cc1cc(-c2ccccc2)cc(C)[n+]1Cc1ccccc1.[O-][Cl+3]([O-])([O-])[O-]`, for which the “hERG current change (%, negative = inhibition) at 1uM” value came out at 6.49%. For `COc1ccc(CCC(=O)N2CCN(C(=O)c3ccccc3)CC2)cc1`, the “hERG current change (%, negative = inhibition) at 1uM” value was 14.6%. As for `CCN(CC)CCOc1nnc(-c2ccc(OC)cc2)c2ccccc12`, the “hERG current change (%, negative = inhibition) at 1uM” value was -25.1%. In the case of `O=c1c2ccccc2n2cnnc2n1-c1ccccc1`, the “hERG current change (%, negative = inhibition) at 1uM” value is given as 2.26%.

As to `CCOC(=O)C1(Cc2cccc(F)c2)CCN(CCCn2cccn2)CC1`, the “hERG current change (%, negative = inhibition) at 1uM” value is listed as -51.2%. With `CCCCN(C)Cc1c(C)[nH]c2ccccc2c1=O`, the “hERG current change (%, negative = inhibition) at 1uM” value is -8.8%.

`CC1CC(C)CN(CC(=O)c2cccs2)C1` (stereo not shown): the “hERG current change (%, negative = inhibition) at 1uM” value stood at -7.65%.

For the compound `COC(=O)c1ccc(CS(=O)(=O)c2ccccc2C)o1`, the “hERG current change (%, negative = inhibition) at 1uM” value was 2.66%. For `COc1cc(C(=S)N2CCOCC2)cc(OC)c1OC(=O)c1ccc([N+](=O)[O-])cc1[N+](=O)[O-]`, the “hERG current change (%, negative = inhibition) at 1uM” value is given as 5.28%. Regarding `CC(CCc1ccccc1)NC(=O)C1CCCN(c2nnc(-n3cccc3)s2)C1` (stereo not shown), the “hERG current change (%, negative = inhibition) at 1uM” value was -7.23%. Turning to `CC(NC(=S)NCCCN1CCOCC1)C12CC3CC(CC(C3)C1)C2` (stereo not shown), the “hERG current change (%, negative = inhibition) at 1uM” value was found to be 12.9%. As to `CCCn1c(=N)n(CC(O)c2ccco2)c2ccccc21.Cl` (stereo not shown), the “hERG current change (%, negative = inhibition) at 1uM” value amounted to -13.8%. Take `CC1=NN(C(C#N)c2ccccc2C)C(c2ccccc2)C1` (stereo not shown): the “hERG current change (%, negative = inhibition) at 1uM” value is reported as 9.72%. `CC(=O)NC(C(=O)N1CCC(c2nc3ccccc3s2)CC1)C(C)C` (stereo not shown): the “hERG current change (%, negative = inhibition) at 1uM” value turned out to be 8.96%. Turning to `CCC(C)n1c(=N)c(C#N)cc2c(=O)n3cccc(C)c3nc21` (stereo not shown), the “hERG current change (%, negative = inhibition) at 1uM” value came out at -16.6%. As for `N=c1c(C(=O)NC2CCCC2)cc2c(=O)n3ccccc3nc2n1C1CCCC1`, the “hERG current change (%, negative = inhibition) at 1uM” value is given as -89.1%. Turning to `COc1ccc(N2C(=O)C3CCCN3C2c2ccc(F)cc2)cc1Cl` (stereo not shown), the “hERG current change (%, negative = inhibition) at 1uM” value is recorded as 8.28%.

Take `Cc1csc(N(C)C(=O)CSc2nnc(COc3ccccc3C)o2)n1`: the “hERG current change (%, negative = inhibition) at 1uM” value came to 6.62%. Consider `CCOC(=O)c1c(NC(=O)Nc2ccc(C)cc2)sc2c1CCN(C)C2`, for which the “hERG current change (%, negative = inhibition) at 1uM” value was 9.62%. `CCN(CC)CCCNC(=O)C(C)n1c2ccccc2c2nc(=O)cc(C)n21` (stereo not shown): the “hERG current change (%, negative = inhibition) at 1uM” value is 12.7%. As to `Cl.O=C(COc1ccccc1F)NC1CCN(Cc2ccccc2)CC1`, the “hERG current change (%, negative = inhibition) at 1uM” value is on record as -3.6%.
